# Source: PubChem BioAssay
# NTR1 ag = NTR1 (human) agonism; 0.17% of 330,000 active; activation, % at 20 µM; P30989; NTR1-U2OS beta-arrestin-GFP spot imaging, agonist mode;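 active = activation at or above 40% of the spot to cytoplasm intensity ratio, with at least 20 cells analyzed; inconclusive = wells under 20 cells, flagged as cytotoxic or low count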;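 note: 0% = DMSO without peptide and 100% = 100 nM NTR1 peptide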
# Target sequence (P30989 whole entry, looked up): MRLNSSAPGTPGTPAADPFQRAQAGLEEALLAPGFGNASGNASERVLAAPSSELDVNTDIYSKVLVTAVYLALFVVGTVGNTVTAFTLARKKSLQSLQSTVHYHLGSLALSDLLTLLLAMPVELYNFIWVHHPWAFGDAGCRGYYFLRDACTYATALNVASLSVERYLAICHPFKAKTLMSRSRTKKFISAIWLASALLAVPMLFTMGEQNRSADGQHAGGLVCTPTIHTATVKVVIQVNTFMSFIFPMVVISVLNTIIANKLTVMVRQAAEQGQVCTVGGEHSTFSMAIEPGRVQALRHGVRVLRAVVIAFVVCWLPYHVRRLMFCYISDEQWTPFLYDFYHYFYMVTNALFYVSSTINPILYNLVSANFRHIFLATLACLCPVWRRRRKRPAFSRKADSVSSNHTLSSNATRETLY
# Bfl-1 A1 inh = inhibitors of the anti-apoptotic protein A1, read as caspase activation. 0.066% of 330,000 active. caspase activation, % (test concentration not listed). AID 2462. MEF A1-2A-BIM cells, Caspase-Glo 3/7 luminescence, 3 h; percent of clofoctol response, vehicle zero;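 active = over half of replicate activation scores above 10%, or exactly half above 10 with the replicate mean above 10; inconclusive = replicate mean below 10 yet half the replicates above 10; inactive = over half of replicates below 10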
# 697 NFkB inh = inhibitors of the PMA/ionomycin-induced NF-kB reporter in 697 B cells; 697 B-cell NF-kB luciferase reporter, 16 h; inhibition, % at 4 µM; 0.33% of 330,000 active; AID 435022; in the data active = inhibition above about 35%
# Beta cell apopt = blocks beta cell apoptosis; INS-1E cytokine-induced death, ATP luminescence, 48 h; percent of positive-control rescue, neutral wells zero; protection from apoptosis, % (concentration not given with the values); 0.8% of 300,000 active; AID 435005;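 active = Every replicate reaches about 75%, or at least half do and their mean reaches it too, limit read from the data; inconclusive = At least half of replicates reach the limit but their mean does not; inactive = Under half of replicates reach the limit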;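 note: 0% = cytokine-treated negative control wells and 100% = positive control rescue; higher means more ATP so stronger rescue from cytokine killing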
# Jurkat NFkB inh = inhibitors of the PMA/ionomycin-induced NF-kB reporter in Jurkat cells; inhibition, % at 4 µM; AID 435003; PMA/ionomycin-induced NF-kB luciferase reporter, luminescence; 0.53% of 330,000 active; in the data active = inhibition above about 50%
# Mdm2-MdmX inh = disrupts the human Mdm2-MdmX interaction; O15151+Q00987; SaOS-2 split-luciferase Mdm2/MdmX complementation, luminescence; inhibition, % at 8 µM; 3% of 330,000 active;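 active = inhibition of at least 50% at 8 µM in the primary screen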
# Mdm2 MdmX conf = human Mdm2/MdmX binding inhibition, confirmed; 55% of 10,000 active; AID 489028; luminescent assay; shares compounds with Mdm2-MdmX inh; inhibition, % at 8 µM; in the data active = inhibition above about 40%
# FLuc counter = counter-screen for Mdm2/MdmX inhibitors: full-length luciferase; shares compounds with Mdm2-MdmX inh; SaOS-2 full-length luciferase counterscreen, luminescence; inhibition, % at 8 µM; 77% of 6,200 active;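 active = mean inhibition at 8 µM reaching about 37%, which flags the compound as non-specific, limit read from the data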;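 note: p53-null SaOS-2 cells with luciferase driven by a doxycycline-inducible promoter; compound on cells about two nights before reading with doxycycline added after day one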
# Numbers without * were called inactive; ? = inconclusive; . = no result shown. The list is not random: actives were taken first. Their share in the collection is about 3.8%.
SMILES,NTR1 ag,Bfl-1 A1 inh,697 NFkB inh,Beta cell apopt,Jurkat NFkB inh,Mdm2-MdmX inh,Mdm2 MdmX conf,FLuc counter
CCCNc1nc2ccccc2n2c(C)nnc12,-1.6,0.7,33.5,-10.1,-21.3,58.3*,33.5,.
Cc1ccc(NC(=S)NC(=O)C2CCCC2)c(Br)c1,2.3,-1.0,-189.6,3.5,-131.6,-152.7,.,.
C/C(=N\NC(=O)c1cccc(N/N=C(\C)c2ccccc2)c1)c1ccccc1,.,-2.7,.,-5.5,.,.,.,.
CCN(C[C@H]1N[C@@](C)(C(=O)OC)[C@H]2C(=O)N(C)C(=O)[C@@H]12)C(=O)C1CCCCC1,-0.4,.,12.7,.,-6.0,25.5,.,.
COC(=O)[C@H]1[C@H]2C[C@@H]3c4[nH]c5cc(OC)ccc5c4CCN3C[C@H]2C[C@@H](OC(=O)/C=C/c2cc(OC)c(OC)c(OC)c2)[C@@H]1OC,2.4,-0.3,18.6,4.4,6.0,63.9*,36.5,70.0*
COC(=O)C1=C(C)N(Cc2ccccc2)C(=NCc2cccc(C(F)(F)F)c2)N[C@H]1c1cccc(F)c1,35.3,-0.7,8.9,111.3*,3.2,95.3*,72.5*,39.8*
C=CC(=O)Nc1ccc(N(C)c2ccnc(Nc3ccc(N4CCN(C)CC4)cc3)n2)cc1,1.9,.,-8.5,.,4.4,92.5*,62.6*,16.0
CC1=Nn2c(nnc2-c2ccccc2F)SC1,0.9,0.4,21.0,1.6,-2.9,23.1,.,.
O=C1CCC([N+](=O)[O-])C(c2ccc(-c3ccccc3)cc2)N1 (centres undefined),-0.4,-0.1,13.3,-3.5,5.3,16.6,.,.
Cc1ccc(F)cc1NC(=O)CSc1nc(Nc2ccccc2)nc(N2CCOCC2)n1,7.9,0.5,-12.4,-9.7,6.2,74.3*,17.4,.
O=C(CN1c2ccccc2Sc2ccccc21)NNC(=O)Nc1ccc(Cl)c(Cl)c1,8.3,-0.3,8.0,.,10.3,4.6,.,.
Cc1ccc(S(=O)(=O)N(C)C[C@@H]2Oc3ccc(NC(=O)CCC(F)(F)F)cc3CC(=O)N([C@@H](C)CO)C[C@@H]2C)cc1,0.0,0.5,-38.3,-0.3,-4.6,58.8*,56.6*,63.4*
CCCc1cc(C(=O)Nc2ccc(C)cc2)no1,-0.1,-2.0,-48.9,-0.9,-128.7,-118.4,.,.
Cc1ccc(-c2cc(C(=O)Nc3cc(C)on3)c3ccccc3n2)cc1,0.0,0.9,-11.1,1.7,4.6,-10.8,.,.
Cn1c(N)c(C(=O)CSc2nnc(-c3c[nH]c4ccccc34)n2C2CC2)c(=O)[nH]c1=O,1.1,0.0,16.4,-4.0,-6.2,-18.4,.,.
CCOC(=O)N1CCN(S(=O)(=O)c2ccc(C(=O)Nc3sc4c(c3C(=O)OC)CCN(C)C4)cc2)CC1,10.8,2.9,-4.1,.,-6.2,100.4*,38.5,.
Cc1ccccc1CS(=O)(=O)c1ccc(C(=O)N2CCC(C)CC2)cc1[N+](=O)[O-],-0.8,1.8,28.4,0.6,-0.8,47.4,.,.
COC(C[C@@H]1O[C@H]1[C@H](O)[C@@H](C)OCc1ccccc1)OC,-2.4,-0.9,4.1,-8.1,12.3,10.0,.,.
Cc1cc(=O)c(C(=O)Nc2cccc(N3CCCC3=O)c2)nn1-c1ccccc1F,0.2,-1.2,-9.0,-1.0,3.1,-5.5,.,.
CCOCCCNC(=O)c1ccc(OC2CCN(C(C)=O)CC2)c(OC)c1,-0.1,-1.0,-21.2,-6.8,-8.6,6.6,.,.
CCCC[C@H](CN[C@@H](CNC)[C@H](C)CC)NCCC12CCC(CC1)C2,33.3,-0.2,0.8,72.5,38.5,98.5*,98.0*,50.4*
CC1CCN(C(=O)Cn2c3ccccc3c3nc4n(c(=O)c32)CCS4)CC1,1.5,0.0,-11.9,4.2,-8.4,13.6,.,.
COc1ccc(NC(=O)CN(C)C(=O)C(C)Oc2ccc(Br)cc2)cc1 (centres undefined),-0.7,1.1,4.4,-1.6,0.2,10.8,.,.
CCCn1c(=O)c(C(=O)NCc2ccccn2)c(O)c2ccccc21,2.3,-0.6,4.3,6.2,-18.4,62.9*,33.1,.
O=C(c1ccccc1)N1CCC(c2nc(-c3ccc(S(=O)(=O)N4CCOCC4)cc3)no2)CC1,-0.3,-0.7,-12.9,8.4,22.2,-6.0,.,.
SMILES,NTR1 ag,Bfl-1 A1 inh,697 NFkB inh,Beta cell apopt,Jurkat NFkB inh,Mdm2-MdmX inh,Mdm2 MdmX conf,FLuc counter
O=C(c1ccc(F)cc1F)N1CCC(N2CCC(C(=O)N3CCOCC3)CC2)CC1,1.3,0.2,-5.3,-8.7,14.6,20.1,.,.
COc1cc(OC)cc(C(=O)NNC(=O)c2ccc3c(c2)OCCO3)c1,-1.2,-3.2,-13.0,4.1,8.6,-2.1,.,.
OCCNCc1c(OCc2ccc(Cl)cc2)ccc2ccccc12,15.0,0.2,8.7,8.6,26.8,53.0*,41.2*,70.0*
CN1CCN(C(=O)CCCN2C(=O)/C(=C/c3ccccc3)SC2=S)CC1,0.2,-0.8,-16.5,-46.8,-1.8,52.5*,33.7,30.5
Cc1ccc(Sc2nc(-c3ccccc3)nnc2C(F)(F)F)cc1,35.5,.,16.0,-8.0,5.5,54.0*,3.6,.
O=C(c1ccc(S(=O)(=O)c2cccc(Cl)c2)c([N+](=O)[O-])c1)N1CCN(Cc2ccccc2)CC1,6.5,0.4,-9.2,.,18.0,94.2*,85.1*,57.7*
O=C(c1ccc(S(=O)(=O)Cc2ccccc2Cl)c([N+](=O)[O-])c1)N1CCN(c2ccccn2)CC1,2.7,0.3,23.2,-27.0,4.0,75.1*,64.0*,38.6*
N=c1n(Cc2ccc(Cl)cc2)c2ccccc2n1CC(O)COc1ccccc1 (centres undefined),8.6,-0.1,-13.4,8.3,18.8,88.5*,37.4,87.8*
Cc1ccc(C)c(S(=O)(=O)N2CCN(Cc3ccc(O)c4ncccc34)CC2)c1,3.1,0.1,-42.2,87.2*,15.9,78.1*,71.2*,36.5*
COc1ccc(NC(=O)CSc2nc3c([nH]c4ccccc43)c(=O)n2C)c(OC)c1,3.1,0.6,-9.3,0.2,-23.0,59.7*,19.9,.
O=C(N[C@H]1/C=C\[C@@H](O)CCCC1)OCc1ccccc1,-0.3,.,-98.1,.,.,-36.5,.,.
O=C(Nc1ccc([N+](=O)[O-])cc1Br)c1cc2ccccc2nc1Cl,0.8,1.8,-25.9,2.7,-12.8,84.6*,12.6,.
Cc1ccc(OCC(O)Cn2c(=N)n(Cc3ccccc3)c3ccccc32)cc1 (centres undefined),7.9,-0.3,-45.7,49.0,11.5,67.4*,52.3*,48.8*
COc1ccc(Oc2c(Cl)cnn(-c3ccc(C)cc3)c2=O)cc1,9.3,2.1,0.0,1.8,0.6,49.0,.,.
CCOC(=O)Nc1ccc(N2CCOCC2)c(S(=O)(=O)N2CCOCC2)c1,2.0,-0.8,20.2,2.2,0.5,14.7,.,.
